Among the data in PubChem BioAssay are z-score and composite z-score values, retold here.

The nature of test [1]: compound effects on lung adenocarcinoma cell viability – A549, calcein-AM fluorescence, 48 h, basal, profiling panel (AID 1162). Also: test concentration not given here. The settings on record: higher = more signal.
Test [2] in a line: compound effects on differentiated 3T3-L1 adipocyte viability – cell-based, 3T3-L1 adipocytes, calcein-AM fluorescence, 48 h, basal, profiling panel (AID 1163). Also: test concentration not given here. The settings on record: 3T3-L1 adipocytes viability, higher = more signal.
A short description of test [3]: compound effects on hepatocellular carcinoma cell viability – HepG2, calcein-AM fluorescence, 48 h, basal, profiling panel (AID 1164). Also: test concentration not given here. As to conditions: higher = more signal.
Test [4] is described as follows: compound effects on multiple myeloma cell viability – MM1S, calcein-AM fluorescence, 48 h, basal, profiling panel (AID 1165). Also: test concentration not given here. As to conditions: higher = more signal.
Test [5] in a line: calcein-AM signal in unstimulated myeloma cells – cell-based, calcein-AM fluorescence, 48 h, PK04 Diversity Set, profiling panel (AID 1166).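 Also: cells grown under basal conditions without added stimulus; test concentration not given here.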 The settings on record: RPMI8226 myeloma viability, higher = more signal.
Test [6] is described as follows: JC-1 mitochondrial signal, unstimulated HepG2 cells – cell-based, JC-1 fluorescence, 24 h, 100 nL compound, profiling panel (AID 1167). Also: test concentration not given here. As to conditions: HepG2 mitochondrial potential, higher = more signal.
Test [7] is described as follows: JC-1 mitochondrial signal, unstimulated adipocytes – cell-based, JC-1 fluorescence, 3T3-L1 adipocytes, 24 h, 100 nL compound, profiling panel (AID 1168). Also: test concentration not given here. As to conditions: JC-1 mitochondrial fluorescence, higher = more signal, called active from +8 up or from −8 down.
Test [8] is described as follows: JC-1 mitochondrial signal, unstimulated myeloma cells – cell-based, JC-1 fluorescence, RPMI8226, 24 h, 100 nL compound, profiling panel (AID 1169). Also: test concentration not given here. The settings on record: JC-1 mitochondrial potential fluorescence, higher = more signal.
The nature of test [9]: JC-1 mitochondrial signal, unstimulated MM1S myeloma – cell-based, JC-1 fluorescence, 24 h, 100 nL compound, profiling panel (AID 1170). Also: test concentration not given here. As to conditions: MM1S mitochondrial potential, higher = more signal.
Test [10] in a line: resazurin metabolic signal in A549 cells – cell-based, resazurin fluorescence, 24 h, PK04 Diversity Set, profiling panel (AID 1171). Also: test concentration not given here. As to conditions: A549 viability, higher = more signal, called active from +8 up or from −8 down. A general note: Resazurin is reduced to fluorescent resorufin, in cell work by metabolically active cells.
A short description of test [11]: resazurin metabolic signal in HepG2 cells – cell-based, resazurin fluorescence, 24 h, PK04 Diversity Set, profiling panel (AID 1172). Also: test concentration not given here. The settings on record: HepG2 viability, higher = more signal.
Test [12] is described as follows: budding yeast growth changes without added modifier – OD600, strain BY4716, 24 h, basal condition, primary screen (AID 1173). As to conditions: S. cerevisiae BY4716 growth, OD600, 24 h; higher = more signal, called active from +8 up or from −8 down.
The nature of test [13]: viability profiling in MM1S myeloma cells – cell-based, resazurin fluorescence, basal, 24 h, PK04 Diversity Set, profiling panel (AID 1174). Also: test concentration not given here. The settings on record: higher = more signal, called active from +8 up or from −8 down.
For test [14], the target named is Dihydroorotate dehydrogenase (quinone), mitochondrial (Plasmodium falciparum (isolate 3D7)) (UniProt Q08210). In words: inhibition of P. falciparum DHODH – biochemical, C-terminal His tag, absorbance 600 nm, primary screen (AID 1175).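 Also: recombinant parasite enzyme with a five histidine tag at its C terminus; test concentration not given here.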 The settings on record: PfDHODH enzyme, DCIP absorbance 600 nm; higher = more signal, called active from +8 up or from −8 down.
Chain of Dihydroorotate dehydrogenase (quinone), mitochondrial (Plasmodium falciparum (isolate 3D7)) (Q08210 whole entry, looked up): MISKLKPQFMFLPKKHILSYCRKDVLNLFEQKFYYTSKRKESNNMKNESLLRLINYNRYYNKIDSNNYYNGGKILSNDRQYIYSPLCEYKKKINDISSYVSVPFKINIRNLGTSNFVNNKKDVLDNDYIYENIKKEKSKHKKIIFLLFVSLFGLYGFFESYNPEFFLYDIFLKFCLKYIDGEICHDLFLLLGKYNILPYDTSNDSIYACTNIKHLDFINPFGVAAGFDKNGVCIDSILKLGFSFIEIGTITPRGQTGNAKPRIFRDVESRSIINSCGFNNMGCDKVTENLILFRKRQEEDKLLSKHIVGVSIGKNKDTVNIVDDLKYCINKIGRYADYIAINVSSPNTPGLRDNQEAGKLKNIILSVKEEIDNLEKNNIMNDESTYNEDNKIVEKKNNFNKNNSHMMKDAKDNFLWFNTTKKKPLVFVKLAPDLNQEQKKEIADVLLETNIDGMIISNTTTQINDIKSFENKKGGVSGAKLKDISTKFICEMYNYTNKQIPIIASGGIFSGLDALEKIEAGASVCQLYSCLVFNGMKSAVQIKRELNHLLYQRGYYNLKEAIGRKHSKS
A short description of test [15]: inhibition of PAO1 biofilm formation – strain PAO1, LB-PBS medium, absorbance 600 nm, primary screen (AID 1176). Also: test concentration not given here. As to conditions: P. aeruginosa PAO1 growth/biofilm, A600, 12 h; higher = more signal.
A short description of test [16]: growth modulation of vineyard yeast isolate – strain RM11-1a, OD600, basal, 24 h, primary screen (AID 1177).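 Also: cultures grown under basal conditions with no added stressor; test concentration not given here.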 The settings on record: S. cerevisiae RM11-1a growth, OD600, 24 h; higher = more signal, called active from +8 up or from −8 down.
The nature of test [17]: growth of efflux-deficient E. coli DRC39 – strain DRC39, OD650, 24 h, E. coli filamentation inducers, primary screen (AID 1178).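 Also: growth measured as culture turbidity by optical density at 650 nm; test concentration not given here.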 As to conditions: E. coli DRC39 acrAB, higher = more signal, called active from +8 up or from −8 down.
The nature of test [18]: growth of efflux-deficient E. coli DRC39 – strain DRC39, OD650, 48 h, E. coli filamentation inducers, primary screen (AID 1179).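 Also: screen aims at cell division blockers that make cells filament.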 The settings on record: E. coli DRC39 delta-acrAB growth, higher = more signal, called active from +8 up or from −8 down.
Test [19] in a line: viability profiling in RPMI8226 myeloma cells – cell-based, resazurin fluorescence, basal, 24 h, PK04 Diversity Set, profiling panel (AID 1180).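 Also: RPMI8826 multiple myeloma cell line at 5000 cells per well; test concentration not given here.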 As to conditions: higher = more signal.
For test [20], the target named is E3 ubiquitin-protein ligase XIAP (Homo sapiens) (UniProt P98170). The test can be described thus: small molecules binding XIAP protein – biophysical, small-molecule microarray, fluorescence 635 nm, primary screen (AID 1181).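 Also: score merges 667 nm emission and signal to noise over triplicate slides.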 The settings on record: higher = more signal.
Chain of E3 ubiquitin-protein ligase XIAP (Homo sapiens) (P98170 whole entry, looked up): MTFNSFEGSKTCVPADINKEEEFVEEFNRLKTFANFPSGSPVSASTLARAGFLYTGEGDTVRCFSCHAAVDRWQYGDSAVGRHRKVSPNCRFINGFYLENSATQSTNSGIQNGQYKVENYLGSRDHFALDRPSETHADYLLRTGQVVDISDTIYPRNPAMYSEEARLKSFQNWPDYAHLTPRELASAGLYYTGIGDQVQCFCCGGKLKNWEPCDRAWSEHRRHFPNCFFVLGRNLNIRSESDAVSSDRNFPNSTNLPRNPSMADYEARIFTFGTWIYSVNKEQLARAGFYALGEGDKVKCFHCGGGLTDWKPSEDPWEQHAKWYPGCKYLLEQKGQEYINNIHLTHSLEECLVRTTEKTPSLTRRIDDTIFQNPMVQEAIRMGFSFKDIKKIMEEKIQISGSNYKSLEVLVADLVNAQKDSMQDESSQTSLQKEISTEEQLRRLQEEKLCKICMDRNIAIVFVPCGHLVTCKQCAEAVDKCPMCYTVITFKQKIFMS

Calls of active or inactive are those of the source. Unless noted, no rule for the calls is given here.

Consider `COc1ccc([Si](C)(C)[C@H]2[C@H](CC(=O)N(CCO)Cc3ccccc3)O[C@@]3(C(=O)N(C)c4ccccc43)[C@@H]2C)cc1`, for which the z-score is -0.836 in [1]; 0.899 in test [2]; -1.12 in test [3]; -1.84 in test [4]; -3.42 in [5]; -0.433 in test [6]. Further, the z-score in test [7] was 0.505 (inactive); in [8], -0.965; in test [9], -0.176; in test [10], 0.221 (inactive); in test [11], 0.514; in [12], -1.42 (inactive). Also, the z-score in test [13] is -0.0262 (inactive); in test [15], 0.72 (inactive); in test [16], 0.11 (inactive); in test [17], 0.681 (inactive); in test [18], 0.455 (inactive); in test [19], 0.216. Also, the composite z-score was -0.0113 (inactive) in test [14] and 0.001 in [20].
On to `CCC1=C2CN(Cc3ccccc3Br)[C@@H]([C@@H](O)Cc3ccccc3)C2C=CCC1` (stereo not given in full), for which the z-score is 0.596 in test [1]; 2.48 in test [2]; 0.155 in [3]; -3.24 in [4]; -3.99 in test [5]; 1.42 in test [6]. The z-score in test [7] was -0.473 (inactive); in test [8] it was -0.981; in test [9] it was -2.18; in test [10], 1.07 (inactive); in test [11], 0.596; in test [12] it was -5.76 (inactive). In addition, the z-score in test [13] is -1.3 (inactive); in test [15] it was -0.693 (inactive); in test [16], -0.177 (inactive); in test [17], 1 (inactive); in test [18], 0.441 (inactive); in test [19], -1.25. The composite z-score was -2.74 (inactive) in [14] and 0.0451 in [20].
With `COc1ccc(C(=O)Nc2ccc(CN3C(=O)[C@]4(O[C@H](CCn5cc(CCO)nn5)[C@@H]([Si](C)(C)c5ccc(OC)cc5)[C@@H]4C)c4ccccc43)cc2)cc1`, the z-score in test [1] is -3.11; in test [2] it was -0.616; in [3] it was -4.54; in [4], -2.68; in [5], -4.37; in test [6], 1.17. In addition, the z-score in test [7] was 1.3 (inactive); in test [8], -1.1; in [9], -1.8; in test [10], -3.05 (inactive); in test [11] it was -2.97; in test [12] it was -5.51 (inactive). The z-score is -6.19 (inactive) in test [13]; 0.307 (inactive) in test [15]; 2.44 (inactive) in [16]; 1.09 (inactive) in test [17]; 0.72 (inactive) in test [18]; -3.23 in [19]. The values for the composite z-score in test [14] and in test [20] were 0.597 (inactive) and -0.0129, respectively.
Consider `[N-]=[N+]=NCc1ccccc1C[C@]1(C(=O)N2CCCCC2)N=C(c2ccc(OCCCO)cc2)O[C@H]1c1ccccc1CN=[N+]=[N-]`, for which the z-score is 0.0482 in test [1]; 0.628 in test [2]; -0.503 in [3]; -2.92 in test [4]; -4.22 in [5]; 0.675 in test [6]. Besides, the z-score is -0.539 (inactive) in test [7]; -1.19 in test [8]; -1.69 in test [9]; -0.179 (inactive) in test [10]; -0.182 in test [11]; 1.06 (inactive) in test [12]. In addition, the z-score in [13] is -1.32 (inactive); in test [15] it was 1.76 (inactive); in test [16], 0.736 (inactive); in [17], 0.0687 (inactive); in test [18], -0.352 (inactive); in test [19] it was -2.22. Also, the composite z-score in test [14] is -0.266 (inactive); in test [20] it was 0.377.
Consider `CC(C)C[C@@H]1NC(=O)[C@H]2C[C@@H](C(=O)NCCCCCC[N+](C)(C)C)[C@@H](c3ccc(O)cc3)N2C1=O`, for which the z-score in test [1] is -0.547; in [2], -0.304; in test [3], -1.01; in [4], -0.0171; in [5], 0.0824; in test [6], -0.575. Besides, the z-score was 0.177 (inactive) in test [7]; -0.342 in test [8]; -0.958 in test [9]; 1.09 (inactive) in [10]; 1.27 in [11]; -0.213 (inactive) in test [12]. Also, the z-score in test [13] is 0.771 (inactive); in [15], -1.04 (inactive); in test [16], 0.817 (inactive); in test [17] it was 0.385 (inactive); in test [18] it was 0.19 (inactive); in test [19], 0.985. Besides, the composite z-score was -1.51 (inactive) in [14] and -0.176 in test [20].
Regarding `COC(=O)C1=CC(c2ccc(CO)cc2)=CC(c2cccs2)N(Cc2cccc(OC(F)(F)F)c2)C=C1C(=O)OC` (stereo not given), the z-score in test [1] was -0.425; in [2] it was 0.531; in test [3], -0.282; in test [4], -1.63; in test [5], -2.08; in [6], -0.908. Also, the z-score in test [7] was -1.25 (inactive); in [8], -0.838; in test [9], -0.459; in test [10], -0.0711 (inactive); in test [11] it was -0.55; in test [12], -0.871 (inactive). The z-score was -1.67 (inactive) in test [13]; 0.683 (inactive) in test [15]; 1.62 (inactive) in [16]; 0.0045 (inactive) in test [17]; -0.964 (inactive) in [18]; -0.701 in test [19]. Further, the composite z-score in test [14] was -5.67 (inactive); in test [20], 0.109.
As to `COc1ccc([Si](C)(C)[C@@H]2[C@@H](CC(=O)N(CCO)Cc3ccccc3)O[C@]3(C(=O)N(Cc4cccc(N5CCC5=O)c4)c4ccccc43)[C@H]2C)cc1`, the z-score in test [1] was -1.45; in test [2], 1.5; in test [3], -2.2; in [4] it was -2.55; in test [5], -4.06; in test [6], 0.952. Also, the z-score in test [7] is -0.0485 (inactive); in [8], -0.917; in test [9] it was -0.523; in test [10], -1.82 (inactive); in test [11], -1.51; in test [12], 0.328 (inactive). Besides, the z-score in [13] was -2.9 (inactive); in test [15] it was 0.708 (inactive); in test [16], 1.32 (inactive); in test [17] it was 0.882 (inactive); in [18] it was -0.0661 (inactive); in test [19] it was -2.08. The composite z-score in [14] is -0.645 (inactive); in test [20], 0.154.
For `O=C1O[C@@H](c2ccccc2)[C@@H](c2ccccc2)N2[C@@H](c3ccc(OCCO)cc3)[C@]3(C(=O)Nc4ccc(C#CCCO)cc43)[C@@H](C(=O)N3CCN(c4ncccn4)CC3)[C@H]12`, the z-score in [1] is 0.848; in test [2], 0.38; in test [3] it was -0.17; in test [4] it was 0.0057; in test [5] it was 0.442; in test [6], 0.0349. For the same compound, the z-score in test [7] was 1.88 (inactive); in test [8], -0.623; in test [9] it was 0.173; in [10], 0.293 (inactive); in test [11], 1.26; in [12], 1.35 (inactive). The z-score was 0.833 (inactive) in [13]; 1.55 (inactive) in [15]; 2.04 (inactive) in test [16]; 1.05 (inactive) in [17]; 0.17 (inactive) in [18]; 2.17 in [19]. The composite z-score was -1.58 (inactive) in test [14] and 0.19 in [20].
For the compound `Cc1ccc([C@@H]2CC=C(C(=O)O)[C@H](c3ccccc3)N2S(=O)(=O)c2ccc(C)cc2)cc1`, the z-score is -0.612 in test [1]; 0.557 in [2]; -0.825 in test [3]; -0.251 in test [4]; -2.2 in test [5]; -0.957 in [6]. The z-score in test [7] is 0.289 (inactive); in test [8] it was -0.373; in [9], 0.511; in test [10] it was -0.997 (inactive); in test [11], -1.02; in test [12] it was -2.08 (inactive). Also, the z-score in test [13] was -1.26 (inactive); in test [15] it was -0.405 (inactive); in test [16], 0.0193 (inactive); in test [17], -1.36 (inactive); in test [18], -1.3 (inactive); in test [19], -1.99. Besides, the composite z-score in test [14] was -0.527 (inactive); in test [20], -0.202.
